The panel holds about 79,000 compounds, 15% with a hit somewhere; the sample as a whole holds those more often. Unmarked numbers belong to inactive results. Activity calls are given as the source filed them. Rule as the data show it: active = growth inhibition above about 70%; inactive = the rest.
Columns and labels:
[1] = NCI Yeast Anticancer Drug Screen. Data for the rad50 strain (AID 155);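 also: 0% = growth of vehicle-only cultures of the same strain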; details: S. cerevisiae rad50 strain growth inhibition, active compounds read high
Summary of the method: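 Cells are treated with compound, grown, and their growth is then scored against vehicle-only cultures of the same repair-deficient yeast strain.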

[2] = NCI Yeast Anticancer Drug Screen. Data for the mec2-1 strain (AID 157); details: S. cerevisiae mec2-1 strain, active compounds read high
Summary of the method: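 Strain: mec2-1 (DNA repair/cell cycle alteration). Compound exposure, then growth measured; inhibition expressed relative to vehicle.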

[3] = NCI Yeast Anticancer Drug Screen. Data for the sgs1 mgt1 strain (AID 161);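 also: 0% = growth of cultures given vehicle only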; details: S. cerevisiae sgs1 mgt1 strain, active compounds read high
Summary of the method: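 Genetically altered yeast, compound exposure, growth inhibition relative to vehicle.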

[4] = NCI Yeast Anticancer Drug Screen. Data for the cln2 rad14 strain (AID 165);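 also: 0% = growth equal to vehicle treated cultures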; details: S. cerevisiae cln2 rad14 strain, active compounds read high
Summary of the method: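 Compounds are applied to the cln2 rad14 yeast strain, and growth is then compared with that of vehicle-treated cultures to give inhibition.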

[5] = NCI Yeast Anticancer Drug Screen. Data for the bub3 strain (AID 167); details: S. cerevisiae bub3 mutant strain, active compounds read high
Summary of the method: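 Part of a panel of yeast mutants defective in DNA damage repair or cell cycle regulation. Each strain is grown with compound, and inhibition is calculated relative to solvent-treated cultures.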

[6] = NCI Yeast Anticancer Drug Screen. Data for the mlh1 rad18 strain (AID 175); details: S. cerevisiae mlh1 rad18 strain growth inhibition, active compounds read high
Summary of the method: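 Read-out is yeast growth inhibition, calculated against vehicle-only controls. The compound was applied to a strain engineered with DNA damage repair alterations.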

[7] = at 5.0 µM (retest, dose inferred, filed as 0.5)
[8] = at 50.0 µM (retest, dose inferred, filed as 5.0)

Row | Compound | growth inhibition [1, 7] | growth inhibition [1, 8] | growth inhibition ([1]; at 50.0 µM) | growth inhibition [2, 7] | growth inhibition [2, 8] | growth inhibition ([2]; at 50.0 µM) | growth inhibition [3, 7] | growth inhibition [3, 8] | growth inhibition ([3]; at 50.0 µM) | growth inhibition [4, 7] | growth inhibition [4, 8] | growth inhibition ([4]; at 50.0 µM) | growth inhibition [5, 7] | growth inhibition [5, 8] | growth inhibition ([5]; at 50.0 µM) | growth inhibition [6, 7] | growth inhibition [6, 8] | growth inhibition ([6]; at 50.0 µM)
1 | CCCCCCCOc1ccc(C=O)cc1OC | 0% | 41% | 7.3% | -1% | 35% | 44% | 3% | 45% | 38.6% | -2% | 26% | 36.9% | -1% | 38% | 50% | 1% | 46% | 33.8%
2 | Clc1c2ccccc2cc2cccnc12 | 17% | 90% (active) | 50.2% | 7% | 26% | 54.6% | 6% | 81% (active) | 48.8% | 3% | 40% | 36% | 3% | 71% (active) | 76% (active) | 17% | 86% (active) | 67.2%
3 | Nc1ccccc1[S][Sn]([c]1ccccc1)([c]1ccccc1)[c]1ccccc1 | 99% (active) | 98% (active) | 98.5% (active) | 99% (active) | 98% (active) | 98.5% (active) | 99% (active) | 99% (active) | 98.5% (active) | 98% (active) | 98% (active) | 98% (active) | 97% (active) | 99% (active) | 98.3% (active) | 99% (active) | 99% (active) | 98.3% (active)
4 | Clc1cc[c]([Sn]([Cl])([O][Sn]([Cl])([c]2ccc(Cl)cc2)[c]2ccc(Cl)cc2)[c]2ccc(Cl)cc2)cc1 | 89% (active) | 97% (active) | 86.5% (active) | 95% (active) | 98% (active) | 88.5% (active) | 96% (active) | 97% (active) | 87.6% (active) | 42% | 98% (active) | 81.5% (active) | 97% (active) | 98% (active) | 87% (active) | 90% (active) | 95% (active) | 92.7% (active)
5 | CNC1c2ccccc2C(=O)c2cc3c(cc21)OCCOCCOCCOCCO3 (configuration not stated) | -10% | 7% | 11.8% | -4% | -12% | 8.1% | -10% | -12% | 12.1% | -25% | -12% | 40.8% | -13% | -2% | 20.8% | -6% | 1% | 27.2%
6 | C(=C\[P+](c1ccccc1)(c1ccccc1)c1ccccc1)/c1ccccc1 | 86% (active) | 99% (active) | 98.8% (active) | 94% (active) | 99% (active) | 99.7% (active) | 80% (active) | 99% (active) | 99.2% (active) | 76% (active) | 98% (active) | 98.1% (active) | 85% (active) | 98% (active) | 98.8% (active) | 91% (active) | 98% (active) | 99.1% (active)
7 | COc1ccc2c(c1)c1c(C)c3cnccc3c(C)c1n2CCCN | 9% | 44% | 74% (active) | 28% | -17% | 27.9% | 2% | 13% | 29.3% | 10% | -9% | -24.1% | 13% | -10% | 46.1% | 9% | 18% | 77.5% (active)
8 | CC(CO)(CO)N=Cc1cc(I)cc(I)c1O | 91% (active) | 100% (active) | 99.6% (active) | 97% (active) | 100% (active) | 99.6% (active) | 86% (active) | 99% (active) | 99.7% (active) | 87% (active) | 99% (active) | 99.4% (active) | 86% (active) | 100% (active) | 99.5% (active) | 98% (active) | 100% (active) | 99.6% (active)
9 | c1ccc2c(c1)OCC(CN1CCN(CC3COc4ccccc4O3)CC1)O2 (configuration not stated) | 41% | 57% | 76.7% (active) | 36% | 51% | 67% | 47% | 55% | 77.7% (active) | 52% | 58% | 84% (active) | 47% | 60% | 67.9% | 47% | 60% | 81.2% (active)

Reference: PubChem BioAssay (NCI)
